Reference: the supplement of paper PMC10981050
Where “and” joins values, the source holds several entries; their conditions need not be identical. Identical values can stand only once. Counter-ions that a name gives are not always drawn.

Columns and labels:
Assay in all cases: cell viability relative to vehicle control; higher = less cytotoxic
Settings in all cases: 10 µM
K562 = system: K562
Method in brief: (§1)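 After removal of identity-inconsistent compounds, the Selleck bioactive, kinase and epigenetic probe libraries were screened on CRISPR-edited mutant clones and isogenic wild-type clones of four leukaemia lines. Plates were 384-well, each well holding 2000 cells in 50 µL medium and receiving a single 10 µM acoustically dispensed dose. CellTiter-Glo luminescence was read 48 h later, after the supernatant was taken off. Genedata Screener was used to express viability as percent of the on-plate vehicle control.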

MARIMO = system: MARIMO
Method in brief: as §1

MOLM14 = system: MOLM14
Method in brief: as §1

OCI-AML2 = system: OCI-AML2
Method in brief: as §1

| Structure (SMILES) | cell viability (K562; SRSF2 genotype: SRSF2 P95H/wt) | cell viability (K562; SRSF2 genotype: SRSF2 wt/wt) [%] | cell viability (MARIMO; SRSF2 genotype: SRSF2 P95H/wt) [%] | cell viability (MARIMO; SRSF2 genotype: SRSF2 wt/wt) [%] | cell viability (MOLM14; SRSF2 genotype: SRSF2 P95H/wt) [%] | cell viability (MOLM14; SRSF2 genotype: SRSF2 wt/wt) [%] | cell viability (OCI-AML2; SRSF2 genotype: P95H/wt) [%] | cell viability (OCI-AML2; SRSF2 genotype: wt/wt) [%] |
| --- | --- | --- | --- | --- | --- | --- | --- | --- |
| CCOc1cn(-c2ccc(F)cc2C)nc1C(=O)Nc1ccc(Oc2ccnc3cc(OC)c(OC)cc23)c(F)c1 | 23.1% and 45.6% | 25.2 | 89.3 | 90.4 | 24.9 | 19.6 | 48.1 | 52.9 |
| NC(=O)c1cnc2[nH]ccc2c1N[C@@H]1[C@@H]2CC3C[C@H]1C[C@@](O)(C3)C2 | 89.4% and 109% | 98.6 | 70.9 | 71.5 | 13.2 | 9.06 | 15.3 | 19.3 |
| COc1ccc(CNc2nc(N3CCC[C@H]3CO)ncc2C(=O)NCc2ncccn2)cc1Cl [Avanafil] | 96.2% and 96.6% | 98.8 | 104 | 106 | 103 | 104 | 102 | 105 |
| CN(C)Cc1cccc(N=C(c2ccccc2)c2c(O)[nH]c3cc(C(N)=O)ccc23)c1 | 80.6% and 81.5% | 78.9 | 72.2 | 83.8 | 11 | 15.9 | 23.9 | 31.1 |
| CC(C)c1cc(-c2ccc(F)c3ccccc23)nc(N)n1 | 95.5% and 96.7% | 94.9 | 89.5 | 98.3 | 93.1 | 97.9 | 89.7 | 101 |
| CN1CCC(COc2cnc(-c3cccc(Cn4nc(-c5cccc(C#N)c5)ccc4=O)c3)nc2)CC1 | 30.9% and 26.1% | 30.5 | 61.7 | 63.6 | 55.6 | 47.5 | 49.2 | 52.8 |
| OC(CNCC(O)C1CCc2cc(F)ccc2O1)C1CCc2cc(F)ccc2O1 (stereo not given) [Nebivolol HCl] | 61.4% and 73% | 80.7 | 60.4 | 60.5 | 58.6 | 62.5 | 50.6 | 61.5 |
| Cc1nn(C)c2c1C(c1ccc(C(F)(F)F)cc1)C(C#N)=C(N)O2 (stereo not given) | 101% and 106% | 111 | 99.5 | 95 | 103 | 102 | 112 | 121 |
| O=C(NCc1ccncc1)C12CC3CC(C1)CC(c1ccc(Cl)cc1)(C3)C2 | 73.1% and 84.6% | 72.3 | 75.4 | 74.2 | 61 | 57.4 | 64.5 | 55.1 |
| COc1cc2c3cc1Oc1c(OC)c(OC)cc4c1[C@@H](Cc1ccc(O)c(c1)Oc1ccc(cc1)C[C@@H]3N(C)CC2)N(C)CC4 [Berbamine (dihydrochloride)] | 72.6% and 53.2% | 66.9 | 70.8 | 72.8 | 68.2 | 78.2 | 57.1 | 60.4 |
| CCS(=O)(=O)Nc1ccc(Oc2ccc(F)cc2F)c(-c2cn(C)c(=O)c3[nH]ccc23)c1 [ABBV-075 (Mivebresib)] | 20.9% and 13.8% | 33.2 | 7.17 | 9.37 | 1.9 | 1.8 | 7.64 | 13.5 |
| CC(C)CCNC(=O)[C@H](CC(C)C)NC(=O)[C@H]1O[C@@H]1C(=O)O [Loxistatin Acid (E-64C)] | 107% and 106% | 100 | 102 | 104 | 101 | 104 | 106 | 105 |
| C[C@@H]1C(=O)O[C@H]2C[C@@]34[C@H]5C[C@@H](C(C)(C)C)[C@]36[C@@H](OC(=O)[C@@H]6O)O[C@@]4(C(=O)O5)[C@]21O [Ginkgolide A] | 105% and 100% | 97.8 | 101 | 106 | 105 | 103 | 106 | 95.5 |
| C[C@H](CCC(=O)O)[C@H]1CC[C@H]2[C@@H]3[C@H](O)C[C@@H]4C[C@H](O)CC[C@]4(C)[C@H]3C[C@H](O)[C@]12C [Cholic acid] | 94.2% and 93.3% | 100 | 91.6 | 98 | 98.9 | 97.6 | 98.5 | 98.9 |
| Nc1nc(Cl)nc2c1ncn2[C@H]1C[C@H](O)[C@@H](CO)O1 [Cladribine] | 94.3% and 104% | 101 | 12.2 | 8.19 | 2.38 | 0.54 | 4.93 | 4.28 |
| COc1cccc(CCc2ccccc2OCC(CN(C)C)OC(=O)CCC(=O)O)c1 (stereo not given) [Sarpogrelate hydrochloride] | 90.3% and 96% | 92.4 | 84.3 | 89.3 | 88.1 | 102 | 96.9 | 100 |
| C[C@@H](CN1CC(=O)NC(=O)C1)N1CC(=O)NC(=O)C1 [Dexrazoxane] | 113% and 103% | 110 | 88.2 | 96.9 | 89.8 | 97.9 | 96.8 | 99.9 |
| OC[C@H]1OC(O)[C@H](O)[C@@H](O)[C@H]1O (stereo partly drawn) [D-Galactose] | 101% and 103% | 98.2 | 103 | 105 | 103 | 103 | 105 | 108 |
| CNC(=O)c1cc(Oc2ccc(NC(=O)Nc3ccc(Cl)c(C(F)(F)F)c3)c(F)c2)ccn1 [Regorafenib (BAY 73-4506)] | 17.6% and 21.9% | 14.9 | 29.2 | 28 | 16.6 | 13.1 | 23.1 | 22.8 |
| C#C[C@]1(O)CC[C@H]2[C@@H]3CCC4=CC(=O)CC[C@@H]4[C@H]3CC[C@@]21CC [Levonorgestrel (Levonelle)] | 104% and 102% | 101 | 95.7 | 109 | 104 | 103 | 105 | 108 |

| Structure (SMILES) | cell viability (K562; SRSF2 genotype: SRSF2 P95H/wt) | cell viability (K562; SRSF2 genotype: SRSF2 wt/wt) [%] | cell viability (MARIMO; SRSF2 genotype: SRSF2 P95H/wt) [%] | cell viability (MARIMO; SRSF2 genotype: SRSF2 wt/wt) [%] | cell viability (MOLM14; SRSF2 genotype: SRSF2 P95H/wt) [%] | cell viability (MOLM14; SRSF2 genotype: SRSF2 wt/wt) [%] | cell viability (OCI-AML2; SRSF2 genotype: P95H/wt) [%] | cell viability (OCI-AML2; SRSF2 genotype: wt/wt) [%] |
| --- | --- | --- | --- | --- | --- | --- | --- | --- |
| CS(=O)(=O)N1CCN(Cc2cc3nc(-c4cccc5[nH]ncc45)nc(N4CCOCC4)c3s2)CC1 [Pictilisib (GDC-0941)] | 88.3% and 97.1% | 94.5 | 64.3 | 57.8 | 55.9 | 64.6 | 48.5 | 55 |
| CN(C)c1ccc2nc3ccc(=[N+](C)C)cc-3sc2c1 [Methylene Blue] | 33.4% and 27.2% | 17.1 | 13.1 | 14.2 | 5.69 | 2.58 | 5.27 | 7.07 |
| CC(C(=O)O)c1ccc2c(c1)Cc1cccnc1O2 (stereo not given) [Pranoprofen] | 105% and 106% | 110 | 110 | 107 | 102 | 105 | 112 | 106 |
| CC(C)C[C@H](NC(=O)[C@H]1O[C@@H]1C(=O)O)C(=O)NCCCCN=C(N)N | 106% and 111% | 114 | 99.6 | 104 | 101 | 104 | 108 | 115 |
| C=C1CC23CCC4C(C)(C(=O)OC5OC(CO)C(O)C(O)C5O)CCCC4(C)C2CCC1(OC1OC(CO)C(O)C(OC2OC(CO)C(O)C(O)C2O)C1OC1OC(C)C(O)C(O)C1O)C3 (stereo not given) [Rebaudioside C] | 101% and 99.8% | 106 | 108 | 111 | 106 | 103 | 112 | 101 |
| CCN1CCC[C@H]1CNC(=O)c1cc(S(N)(=O)=O)ccc1OC [Levosulpiride (Levogastrol)] | 101% and 103% | 108 | 111 | 104 | 109 | 107 | 104 | 93.6 |
| CC1(C)S[C@@H]2[C@H](NC(=O)C(c3ccccc3)S(=O)(=O)O)C(=O)N2[C@H]1C(=O)O (stereo not given in full) [Sulbenicillin Sodium] | 109% and 103% | 97.7 | 104 | 113 | 97.7 | 105 | 90.7 | 99.3 |
| Cn1c(Nc2ccc(C(F)(F)F)cc2)nc2cc(Oc3ccnc(-c4ncc(C(F)(F)F)[nH]4)c3)ccc21 | 59.6% and 69.8% | 47.5 | 52.3 | 58.6 | 64.2 | 50.1 | 38.6 | 47.4 |
| C/C(=C\C(=O)OCCCCCCCCC(=O)O)C[C@@H]1OC[C@H](C[C@@H]2O[C@H]2[C@@H](C)[C@H](C)O)[C@@H](O)[C@H]1O [Mupirocin calcium] | 90.7% and 86.2% | 87.5 | 84.3 | 97.9 | 94.2 | 93.4 | 97.3 | 93.5 |
| CCC1(c2c[nH]cn2)Cc2ccccc2C1 [Atipamezole] | 82.9% and 78.3% | 81.6 | 83.2 | 85.9 | 78.9 | 88.9 | 90 | 89.7 |
| Cc1ccccc1C(OCCN(C)C)c1ccccc1 (stereo not given) [Orphenadrine citrate (Norflex)] | 96.7% and 92% | 91.3 | 79.7 | 97.3 | 93.3 | 98.1 | 83.2 | 95 |
| CCCc1cc(C(N)=S)ccn1 [Protionamide (Prothionamide)] | 99% and 98.7% | 101 | 98.8 | 102 | 95.4 | 102 | 100 | 112 |
| OCCn1cc(-c2ccc3c(c2)CC/C3=N\O)c(-c2ccncc2)n1 | 110% | 111 | 85 | 73 | 89.8 | 94 | 94.4 | 80.8 |
| CO[C@H]1/C=C/O[C@@]2(C)Oc3c(C)c(O)c4c(O)c(c(/C=N/N5CCN(C)CC5)c(O)c4c3C2=O)NC(=O)/C(C)=C\C=C\[C@H](C)[C@H](O)[C@@H](C)[C@@H](O)[C@@H](C)[C@H](OC(C)=O)[C@@H]1C [Rifampin] | 106% and 97.3% | 93.9 | 99.9 | 116 | 83.1 | 95.7 | 96.4 | 105 |
| CCCCCCCCCCCCCCCCOc1nc2ccc(C)cc2c(=O)o1 [Cetilistat] | 107% and 111% | 108 | 108 | 108 | 103 | 108 | 107 | 108 |
| Nc1ccc(Cl)cc1C(=O)C(F)(F)F [4-Chloro-2-(trifluoroacetyl)aniline hydrochl] | 106% and 98.3% | 112 | 101 | 99.5 | 105 | 109 | 105 | 115 |
| c1ccc2c(CCNc3ccc(Nc4ccncc4)cc3)c[nH]c2c1 | 28.3% and 44.5% | 46 | 21.3 | 44.4 | 0.51 | 0.5 | 0.66 | 2 |
| C=CCS[S+]([O-])CC=C (stereo not given) [Allicin] | 92.6% and 104% | 91.8 | 96 | 84.9 | 99.8 | 99.8 | 89.2 | 105 |
| O=C(c1ccc(/C=C/c2n[nH]c3ccccc23)cc1)N1CCNCC1 | 42.2% and 62.9% | 27.7 | 38.9 | 36.2 | 2.78 | 7.69 | 7.33 | 14.9 |
| COc1ccc(C2CC(=O)c3c(O)cc(OC4OC(COC5OC(C)C(O)C(O)C5O)C(O)C(O)C4O)cc3O2)cc1 (stereo not given) [Didymin] | 107% and 103% | 112 | 108 | 105 | 106 | 111 | 104 | 103 |
